Results on 38 sequences are retold here after the OligoGym collection.
Note: reference of the scale not given here.

One assay deals with TELO2. Description: pooled miR-30 sensor sort-seq; sequence = guide strand. To be noted: shRNA.
With TGTAAGAACAGAAGCTTCTGGG, the sensor-assay potency score (higher = more potent) is 0.738.
TTGGAGAGAGTCCACAACCGCC: the sensor-assay potency score (higher = more potent) was -1.23.
Same read-out and setting: the value for TAGGCATCGATGTGGAAGCGAA was -1.36.

The target of a further assay is TFAP4. The description is as above. Conditions: shRNA.
TTCACGATGACAGCTCGCCGCT yielded a sensor-assay potency score (higher = more potent) of -1.34.
Consider TTCTCTCCGTCTGTGTGGGGGA, for which the sensor-assay potency score (higher = more potent) is -0.652.
With TTCCCGCTCCAGCTTCTCCTGG, the sensor-assay potency score (higher = more potent) was -1.47.
As to TTCGTCCTTGTCCTCTGCCCGC, the sensor-assay potency score (higher = more potent) is -1.28.
TTGAGGGACTGGAATCCCGCGT yielded a sensor-assay potency score (higher = more potent) of -0.113.
In turn, TCGTCCTCCCAGATGTCCGGGG gave a sensor-assay potency score (higher = more potent) of -0.989.
TTGGCAAGGCTACAGAGCCCTC displayed a sensor-assay potency score (higher = more potent) of -1.54.
Still for that read-out and setting: the value for TGCTGAGCTTCTCTCCGTCTGT was -0.432; that for TTGCTGTTGGCGATCTCCCGCC was -0.484; that for ATCACCTTGAGCTTTTCCGGGT was -0.563.
With TACATGTGGGCCTCCAGCGAGC, the sensor-assay potency score (higher = more potent) is -1.01.
AATCACCTTGAGCTTTTCCGGG came in with a sensor-assay potency score (higher = more potent) of -1.02.

In a further assay the target is TFEB. The assay is described as above. Conditions: shRNA.
Take TTGCAGGTCCTTCTGCATCCTC: the sensor-assay potency score (higher = more potent) is -1.28.
On the same count and under the same terms, the figure for TAGCAGTGAGTCGTCCAGGAGC is -1.35.
TACACATTCAGGTGGCTGCTGG showed a sensor-assay potency score (higher = more potent) of -0.605.
In turn, TCTCCTTTCAATTAAGTTGTGA had a sensor-assay potency score (higher = more potent) of -0.161.
On the same count and under the same terms, the value for TAGCGTGTTGGGCATCTGCATT was -1.17; that for AAGGACATCGTCCAGACGCATA was -1.55; that for TTGTTGGTCATCTCCAGGCGGC was -1.28.
The same measure, in the same setting: the figure for TTGATGTTGAACCTTCGTCTCC is -0.765; for TTCGCTAGGCAGCTCCTGCTTC it is -0.419.
In turn, ATCTGTGAGCTCTCGCTTCTGG had a sensor-assay potency score (higher = more potent) of -0.356.
On to TCATTGATGTTGAACCTTCGTC, for which the sensor-assay potency score (higher = more potent) is -0.00793.

Another assay deals with TFPI2. The description is as above. To be noted: shRNA.
TACAAGTAGCTTCATCTGGAAA showed a sensor-assay potency score (higher = more potent) of -1.17.
TCTCACAAACAGTTGAACCATA yielded a sensor-assay potency score (higher = more potent) of -1.02.
Sequence TTATTCTTCAGATACAACCATA returned a sensor-assay potency score (higher = more potent) of -1.04.
The sequence TTGTATTAATAAAAACTGGTGA had a sensor-assay potency score (higher = more potent) of -0.407.
In turn, TTTATATCTTATGCATTGCAAG came in with a sensor-assay potency score (higher = more potent) of -1.47.
TAGGTGAAAGCATCACAGGTTC: the sensor-assay potency score (higher = more potent) was -0.157.
In turn, TCATCTTTTGGACTGTAGCAAA had a sensor-assay potency score (higher = more potent) of -1.13.
Consider TTGGATTAAAATAATAGCGAGT, for which the sensor-assay potency score (higher = more potent) is -0.659.
Sequence TTAGATTAAAGAAATACTTTTC gave a sensor-assay potency score (higher = more potent) of -0.873.
Regarding TGTCGTAGTAGTAACGGAGAAG, the sensor-assay potency score (higher = more potent) is -1.18.
In the case of TATAGGTGAAAGCATCACAGGT, the sensor-assay potency score (higher = more potent) was -0.811.
Regarding TACCTGTCGTAGTAGTAACGGA, the sensor-assay potency score (higher = more potent) is -0.941.
